Compound activity: PubChem, Johns Hopkins Ion Channel Center
Most compounds without a hit are left out; they make up all but 1.6% or so of the library.
KCNQ2 inh: rat KCNQ2 potassium channel inhibitors, primary screen, cell-based, CHO-K1, FluxOR thallium flux, B-score. Potassium voltage-gated channel subfamily KQT member 2 (Rattus norvegicus), O88943. AID 2156, 2009. 20 min; active compounds read low. actives 1.1% (n = 310,000). B-score at 10 µM;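 active means fluorescence ratio B-score at most minus 3 library SDs, with starting brightness B-score within 2 library SDs, cut at about -5.5 in these data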
KCNQ2 enhance: potentiators of rat KCNQ2 potassium channel; actives 0.54% (n = 310,000); B-score at 10 µM; AID 2239, 2010; CHO-K1 KCNQ2, FluxOR thallium flux fluorescence; active compounds read high; Potassium voltage-gated channel subfamily KQT member 2 (Rattus norvegicus), O88943;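 active means fluorescence ratio B-score at least 3 SD of library B-scores, with initial fluorescence B-score within 3 of them, cut at about 5.3 in these data; same plate scores as AID 2156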;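 further: B-score of peak minus minimum over baseline fluorescence ratio after K+ and Tl+ stimulus; positive B-score means potentiation of KCNQ2 with more thallium influx and brighter signal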
Kir21 conf inh: mouse Kir2.1 channel blockers, retest, confirmation, cell-based, FluxOR thallium flux, duplicate; actives 41% (n = 2,300); shares compounds with KCNQ2 enhance; Tl flux remaining, % of negative control (active compounds read low), % at 10 µM; AID 2032, 2009; Kir2.1-expressing cells, FluxOR thallium flux fluorescence; active compounds read low;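 active means Primary-screen hit whose thallium flux fell at least 3 control SD below untreated wells in both duplicates, with normal baseline fluorescence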
HEK293 Tl flux: counter-screen for Kir2.1 inhibitors: effect in parental HEK293 cells | shares compounds with KCNQ2 enhance | FluxOR signal as % of negative control (100 = no effect), % at 10 µM | actives 19% (n = 2,300) | FluxOR thallium flux fluorescence; 0% = unstimulated blank wells | AID 2105;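 active means dye signal at least 3 control SD above or below untreated wells in both duplicates, raw fluorescence within 3, either direction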;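 further: percent is based on the flux ratio of peak minus minimum fluorescence over baseline F0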
CHO-K1 Tl ctr: nonspecific thallium flux increase in parental CHO-K1, confirmation, counter-screen for KCNQ2 potentiator project, cell-based, FluxOR thallium flux, duplicate | actives 43% (n = 1,200) | shares compounds with KCNQ2 enhance | activity increase over 3SD of controls, % at 10 µM | parental CHO-K1 cells, FluxOR thallium flux fluorescence; zero = vehicle mean+3SD, 100% = vehicle-minus-blank window | AID 2282, 2010;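 active means signal rise of at least 3 SD above the untreated control mean, in both duplicate wells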;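 further: counter screen of KCNQ2 potentiator hits so any rise reflects channel-independent effects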
KCNQ1 pot spec: human KCNQ1 channel potentiation off-target, confirmation, selectivity assay for KCNQ2 potentiator project, cell-based, CHO, FluxOR thallium flux. shares compounds with KCNQ2 enhance. CHO KCNQ1 stable, FluxOR thallium flux fluorescence; beyond 3SD, as % of vehicle-control signal. activation over 3SD threshold, % at 10 µM. actives 28% (n = 1,200). AID 2283, 2010;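 active means fluorescence ratio rise of at least 3 SD of vehicle wells above their mean, in both replicate wells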
KCNQ2 pot confirm: rat KCNQ2 channel potentiators, confirmation, cell-based, CHO, FluxOR thallium flux, duplicate. shares compounds with KCNQ2 enhance. CHO-KCNQ2 cells, FluxOR thallium flux fluorescence. potentiation, less the hit threshold, % at 10 µM. actives 68% (n = 1,200);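 active means fluorescence ratio rising 3 SD or more over the vehicle control mean in both replicates, plus primary screen hit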;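 further: peak minus minimum thallium fluorescence divided by baseline after K/Tl stimulus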
Kir21 spec: mouse Kir2.1 channel activation off-target, confirmation, selectivity assay for KCNQ2 potentiator project, cell-based, HEK293, FluxOR thallium flux; activity over 3SD threshold, % at 10 µM; shares compounds with KCNQ2 enhance; HEK293 Kir2.1, FluxOR thallium flux fluorescence; actives 2% (n = 1,200);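 active means fluorescence ratio rise of at least 3 SD above the vehicle-control mean, seen in both replicates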
KCNQ2 W236L MoA: potentiators of retigabine-insensitive KCNQ2 W236L, mechanism study for KCNQ2 potentiator project, cell-based, rat KCNQ2 W236L, CHO, automated patch clamp; AID 2558, 2010; automated patch clamp current; shares compounds with KCNQ2 enhance; actives 10% (n = 940); current increase over 3SD of negative controls (%), active compounds read high, % at 25 µM;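 active means current increase at least 3 SD of the untreated controls above them in both duplicate recordings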
Target sequence (O88943 whole entry W236L, looked up): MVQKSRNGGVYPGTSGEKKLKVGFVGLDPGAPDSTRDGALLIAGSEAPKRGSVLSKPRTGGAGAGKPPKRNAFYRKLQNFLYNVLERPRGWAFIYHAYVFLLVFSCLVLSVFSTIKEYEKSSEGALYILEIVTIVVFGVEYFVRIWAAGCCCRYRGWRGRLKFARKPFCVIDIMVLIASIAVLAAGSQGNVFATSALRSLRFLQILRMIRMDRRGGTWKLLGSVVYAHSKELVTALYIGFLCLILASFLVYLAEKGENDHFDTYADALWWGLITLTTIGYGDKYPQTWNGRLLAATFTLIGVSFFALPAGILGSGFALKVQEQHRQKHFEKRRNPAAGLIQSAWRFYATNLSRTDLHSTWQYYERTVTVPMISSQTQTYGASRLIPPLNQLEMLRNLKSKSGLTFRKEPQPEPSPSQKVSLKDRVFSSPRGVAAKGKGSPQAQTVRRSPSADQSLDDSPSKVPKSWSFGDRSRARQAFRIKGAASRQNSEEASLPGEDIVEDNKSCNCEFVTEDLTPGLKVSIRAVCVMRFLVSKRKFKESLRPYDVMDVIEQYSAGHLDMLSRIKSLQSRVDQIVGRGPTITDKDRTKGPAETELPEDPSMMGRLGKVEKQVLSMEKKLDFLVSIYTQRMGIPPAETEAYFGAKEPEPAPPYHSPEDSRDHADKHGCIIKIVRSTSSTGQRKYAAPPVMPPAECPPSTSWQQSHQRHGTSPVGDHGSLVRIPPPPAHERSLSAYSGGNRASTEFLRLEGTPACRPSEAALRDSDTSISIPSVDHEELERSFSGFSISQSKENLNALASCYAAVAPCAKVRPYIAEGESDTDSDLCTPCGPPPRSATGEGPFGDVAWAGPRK
Large screens that a line does not name were inactive (follow-up assays come after a bar, where shown).

CC(Oc1ccc(Br)cc1)C(=O)Nc1ccc(N2CCOCC2)cc1N1CCOCC1 (centres undefined)	none (no result: KCNQ2 enhance)
CCOc1ccc(C(=O)OCC(=O)N2CCCC2)cc1OCC	none
O=C(CCSCCC(=O)NCc1cccs1)NCc1cccs1	none
CCc1nc(SCc2ccccc2C)n[nH]1	none
CCN(CC)CCCn1c(=S)[nH]c2ncccc2c1=O	none
Cc1nn(Cc2noc(C(=O)NCc3ccc4c(c3)OCO4)n2)c(C)c1Br	none (no result: KCNQ2 enhance)
Cc1ccc(OCCOC(=O)Nc2ccccc2)cc1	none
O=C(O)C[C@H]1c2ccc(C(F)(F)F)cc2S(=O)(=O)N1Cc1ccccc1	none
COc1ccc(NC(=O)C(=O)N/N=C(\C)CC(=O)Nc2cc(C)ccn2)c(OC)c1	none
Cc1ccc2c(c1)C(c1ccncc1)=NNC(c1ccccc1)=N2	none (no result: KCNQ2 enhance)
COc1ccc(CNC(=O)c2csc(Cc3ccc(OC)cc3)n2)cc1	none (no result: KCNQ2 enhance) | Kir21 conf inh 52% | HEK293 Tl flux inactive
O=C(Cn1ncc2c(=O)oc3ccccc3c21)N1CCc2ccccc2C1	none
Cc1ccc(N(Cc2ccccc2)C(=O)c2cccc(S(=O)(=O)N3CC(C)OC(C)C3)c2)cc1 (centres undefined)	none
Cc1cc(C)nc(SCCCNCc2ccc(Br)cc2)n1	none | Kir21 conf inh 45% | HEK293 Tl flux inactive
O=C(N/N=C/c1ccc(COc2ccc(Br)cc2)o1)c1ccc2c(c1)OCO2	KCNQ2 enhance 5.7 | Kir21 conf inh inactive | HEK293 Tl flux inactive | CHO-K1 Tl ctr inactive | KCNQ1 pot spec inactive | KCNQ2 pot confirm inactive | Kir21 spec inactive
C=C[C@@]1(C)CC(=O)[C@]2(O)[C@@]3(C)[C@@H](O)CCC(C)(C)[C@@H]3[C@H](O)[C@H](OC(C)=O)[C@@]2(C)O1	KCNQ2 enhance 8.9 | Kir21 conf inh inactive | HEK293 Tl flux inactive | CHO-K1 Tl ctr inactive | KCNQ1 pot spec inactive | KCNQ2 pot confirm 7.1 | Kir21 spec inactive | KCNQ2 W236L MoA 2.3%
CC(NC(=O)CCCCCNC(=O)N1CCn2c1nc1ccccc12)c1ccccc1 (centres undefined)	none
COc1ccccc1N=Nc1ccc(O)c2ncccc12	KCNQ2 enhance 6.72 | Kir21 conf inh inactive | HEK293 Tl flux inactive | CHO-K1 Tl ctr inactive | KCNQ1 pot spec inactive | KCNQ2 pot confirm 1.5 | Kir21 spec inactive | KCNQ2 W236L MoA inactive
Cc1ccc(-c2c(C(=O)O)c3ccccc3[nH]c2=O)cc1	none
COC(=O)c1cccc(NC(=S)Nc2ccc(Cl)c(Cl)c2)c1	KCNQ2 enhance 5.41 | Kir21 conf inh inactive | HEK293 Tl flux inactive | CHO-K1 Tl ctr inactive | KCNQ1 pot spec 1.4 | KCNQ2 pot confirm inactive | Kir21 spec inactive | KCNQ2 W236L MoA inactive
CC1(c2nnc(-c3cccc(Cl)c3)o2)CC(c2ccccc2Br)=NO1 (centres undefined)	none (no result: KCNQ2 enhance)
Nn1c(SCC(=O)NCCCc2ccccc2)nnc1-c1cccnc1	none (no result: KCNQ2 enhance)
S=c1[nH]nc(-c2cccs2)n1/N=C/c1cn(-c2ccccc2)nc1-c1cccs1	KCNQ2 enhance 6.9 | Kir21 conf inh inactive | HEK293 Tl flux inactive | CHO-K1 Tl ctr inactive | KCNQ1 pot spec 80 | KCNQ2 pot confirm inactive | Kir21 spec inactive | KCNQ2 W236L MoA inactive
COc1ccccc1-c1cc(C(=O)N2CCOCC2)no1	none (no result: KCNQ2 enhance)
O=C(CC1CCCC1)Nc1ccc2c(c1)CCC2	KCNQ2 enhance 26 | Kir21 conf inh inactive | HEK293 Tl flux inactive | CHO-K1 Tl ctr inactive | KCNQ1 pot spec inactive | KCNQ2 pot confirm 80 | Kir21 spec inactive | KCNQ2 W236L MoA inactive
CCOc1ccc(C(=O)COC(=O)c2cccc(-n3cnnn3)c2)cc1	none (no result: KCNQ2 enhance)
COc1cc(OC)c(OC)cc1CNc1cc(C)ccc1OC	none (no result: KCNQ2 enhance) | Kir21 conf inh 54% | HEK293 Tl flux inactive
O=C(CNC(=O)c1cccc(Cl)c1)NCCCSc1ccccc1	none (no result: KCNQ2 enhance)
O=C(NCC(c1ccco1)N1CCc2ccccc2C1)c1ccccc1 (centres undefined)	none (no result: KCNQ2 enhance)
Oc1ccccc1Nc1nc(NCC2CCCO2)c2ccccc2n1 (centres undefined)	none (no result: KCNQ2 enhance) | Kir21 conf inh 46% | HEK293 Tl flux inactive
O=C(COC(=O)c1cc(Cl)ccc1O)NCC1CCCO1 (centres undefined)	none
Cc1ccc2[nH]c(=O)c(COC(=O)C3CCCCC3)cc2c1	none (no result: KCNQ2 enhance)
Cc1cc(N2CCCCC2)n2ncc(-c3ccccc3)c2n1	none (no result: KCNQ2 enhance)
CNCC[C@H](Oc1cccc2ccccc12)c1cccs1	none (no result: KCNQ2 enhance) | Kir21 conf inh inactive | HEK293 Tl flux inactive
Nc1[nH]n2c(=O)cc(-c3ccccc3)nc2c1N=Nc1ccccc1	KCNQ2 enhance 6.6 | Kir21 conf inh inactive | HEK293 Tl flux inactive | CHO-K1 Tl ctr inactive | KCNQ1 pot spec inactive | KCNQ2 pot confirm 9.8 | Kir21 spec inactive | KCNQ2 W236L MoA inactive
COc1ccccc1NC(=O)Nc1ccnn1C1CCN(C(=O)c2cccnc2)CC1	none
COc1ccc(CCNC2CCc3ccccc3C2)cc1 (centres undefined)	none | Kir21 conf inh 40% | HEK293 Tl flux inactive
Cc1ccc(-c2oc3ccccc3c(=O)c2OCC(=O)O)cc1	none (no result: KCNQ2 enhance)
COC(=O)c1ccc(C(=O)NN)cc1	none (no result: KCNQ2 enhance)
